From PubChem BioAssay (Tox21)
Results filed as inconclusive are left out. A call without a number means that no potency is given here. Active and inactive are the calls of the source. The call rests on the fitted dose curve; in most records, active means well fitted cell-killing curve with a large enough effect in the repeat runs; inconclusive means weak or mixed curves; inactive means flat fitted curve, though single readings scatter.

Experiment: qHTS assay to identify small molecule antagonists of the estrogen related receptor (ERR) signaling pathway from Tox21 library - cell viability counter screen (AID 1224834); further: nearly all actives have a fitted effect of over 30% in size
Details: ERR reporter cells viability, CellTiter-Fluor, 17.5 h; series mostly up to 92.4 µM
Text: National Center for Advancing Translational Sciences [NCATS]
NIH Chemical Genomics Center [NCGC]
U.S. Environmental Protection Agency [EPA]
National Institutes of Environmental Health Sciences [NIEHS]
National Toxicology Program [NTP]
U.S. Food and Drug Administration [FDA]
Estrogen related receptors (ERRs), the first orphan nuclear receptors discovered, play an important role in the control of cellular energy metabolism. ERRs are required for high-energy production in response to the environmental challenges. ERR-alpha was also identified as an adverse marker for breast cancer progression; ERR-alpha-positive tumors have a poor prognosis. To screen and to identify environmental compounds that perturb the ERR signaling pathways could provide valuable information for potential therapeutic or preventive measures in the treatment of metabolic disease. To differentiate true ERR antagonists or agonist from cytotoxic substances, the assay is multiplexed with cell viability assay.
Tox21 Assay Protocol Summary:
The ERR cells were dispensed at 2,000 cells/5 ul/well in 1536-well white plates using a Multidrop dispenser. After the assay plates were incubated at a 37 C/5% CO2 incubator for 6 hours, 23 nL of compounds dissolved in DMSO, positive and negative controls or DMSO only was transferred to the assay plate by a pin tool. The plates were incubated at 37 C for 17.5 hours. 1 ul/well of CellTiter-Fluor reagent was added into the assay plates using a Flying Reagent Dispenser. After 30-minute incubation at 37 C/5% CO2, the fluorescence intensity in the plates was measured using a ViewLux plate reader.

SMILES | Potency | viability change, negative = cytotoxic
CCCC(CCC)(C(=O)OCC)C(=O)OCC | inactive | –
CCCCC(=O)O[C@]1(C(=O)CO)[C@H](C)C[C@H]2[C@@H]3CCC4=CC(=O)C=C[C@]4(C)[C@@]3(F)[C@@H](O)C[C@@]21C | inactive | –
CCOc1ccc(OCC)c(Cl)c1 | inactive | –
COc1cc(Cl)ccc1Cl | inactive | –
CCCCCCC | inactive | –
COC(=O)c1ccc2cc(C(=O)OC)ccc2c1 | – | -1.01% [at 19 µM] (inactive)
NC(=O)NS(=O)(=O)c1ccc(Cl)cc1 | inactive | –
O=C1CCCCC1C1CCCCC1 (stereo not given) | inactive | –
C=CCCC=C | inactive | –
Cc1c(N)cccc1N | inactive | –
O=[N+]([O-])c1nccn1CO[C@@H](CO)[C@H](O)CO | inactive | –
O=c1[nH]c(=O)n([C@H]2C[C@H](O)[C@@H](CO)O2)cc1C(F)(F)F | inactive | –
CC(Oc1c(Cl)cccc1Cl)C1=NCCN1 (stereo not given) | inactive | –
CC(C)=CCC[C@](C)(O)[C@@H]1CC=C(C)CC1 | inactive | –
CC(CNC1CCCCC1)OC(=O)c1ccccc1 (stereo not given) | inactive | –
C[C@@H]1CN(c2c(F)c(F)c3c(=O)c(C(=O)O)cn(C4CC4)c3c2F)C[C@H](C)N1 | – | 2.27% [at 19 µM] (inactive)
O=c1[nH]cnc2c1ncn2[C@@H]1O[C@H](CO)[C@@H](O)[C@H]1O | inactive | –
NC1=NCC2c3ccccc3Cc3ccccc3N12 (stereo not given) | inactive | –
CCCCN1C[C@H](O)[C@@H](O)[C@H](O)[C@H]1CO | inactive | –
CCCCCCCCCC#N | inactive | –

SMILES | Potency | viability change, negative = cytotoxic
CC1(O)CSC(C)(O)CS1 (stereo not given) | inactive | –
COC(=O)N[C@H](C(=O)N[C@@H](Cc1ccccc1)[C@@H](O)CN(Cc1ccc(-c2ccccn2)cc1)NC(=O)[C@@H](NC(=O)OC)C(C)(C)C)C(C)(C)C | inactive | –
Cc1nnc(SCC2=C(C(=O)O)N3C(=O)[C@@H](NC(=O)Cn4cnnn4)[C@H]3SC2)s1 | inactive | –
CC(=O)Nc1ccc(C)c(Cl)c1 | inactive | –
CCCCCCCCCCCCCCCCOP(=O)([O-])OCC[N+](C)(C)C | inactive | –
CCOC(=O)[C@H](CCc1ccccc1)N[C@@H](C)C(=O)N1Cc2cc(OC)c(OC)cc2C[C@H]1C(=O)O | inactive | –
C=C(C)C(=O)OCCOP(=O)(O)O | inactive | –
Cc1nc(-c2ccccn2)ncc1C(=O)Nn1cc(C)c2cc(F)ccc21 | inactive | –
O=S(=O)(O)C(F)(F)F | inactive | –
CC1=C(O)C(=O)OC1C (stereo not given) | inactive | –
OCCN(CCO)CCN(CCO)CCO | inactive | –
CCN(CC)CCNC(=O)COc1ccc(Cl)cc1 | inactive | –
Cc1cc(NS(=O)(=O)c2ccc(N)cc2)nc(C)n1 | inactive | –
CC(C)(CO)[C@@H](O)C(=O)NCCC(=O)O | inactive | –
CC1(C)S[C@@H]2[C@H](NC(=O)C(C(=O)O)c3ccccc3)C(=O)N2[C@H]1C(=O)O (stereo not given in full) | inactive | –
Cc1ccc([N+](=O)[O-])cc1Cl | inactive | –
Cc1cn([C@@H]2O[C@H](CO)[C@@H](O)[C@@H]2F)c(=O)[nH]c1=O | inactive | –
CCC1(C)NC(=O)NC1=O (stereo not given) | inactive | –
c1ccc(CN(CC2=NCCN2)c2ccccc2)cc1 | inactive | –
OCC(CBr)(CBr)CBr | inactive | –
